Bioassay records: PubChem, National Center for Advancing Translational Sciences (NCATS)
Shown are actives, neighbours in structure and some others; about 15% of the full set was active somewhere.
HCV inh: blocks hepatitis C virus; Huh7.5.1 HCVcc-Cre infection, luciferase reporter, 44 h; Potency, µM (highest dose often 41.8 µM), hits mostly inhibitors; hit rate 3.4% among 340,000; AID 651820
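Whole-lifecycle infectious HCVcc-Cre system; cells 1,000/well, compound then virus (~0.5 moi) added 4 h after plating, 44 h culture. Luciferase read 15 sec following 15 min substrate incubation, room temp.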
SARS PLP yeast: inhibitors of SARS-CoV papain-like protease in yeast; S. cerevisiae expressing SARS-CoV PLpro, growth rescue; Potency, µM (series often up to 32.9 µM), actives largely listed as activators; hit rate 0.19% among 330,000; AID 485353; calls by dose curve; further: nearly all actives have a fitted effect of over 55% in size
Pf growth 48h: P. falciparum growth inhibition at 48 hours (one generation) | P. falciparum luciferase growth in erythrocytes, 48 h | hit rate 5.9% among 310,000 | Potency, µM (top dose mostly 28.7 µM), hits mostly inhibitors | AID 504832
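Here the parasites carry a stable luciferase gene and grow inside erythrocytes in Albumax-based RPMI medium with compound for one erythrocytic cycle. Activity is scored as loss of luminescent signal.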
Pf growth 96h: inhibits malaria parasite growth, 96 h; P. falciparum luciferase reporter growth, 96 h; hit rate 6.9% among 320,000; Potency, µM (series often up to 28.7 µM), usual class: inhibitors
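P. falciparum expressing integrated firefly luciferase, in erythrocytes at 2% hematocrit, 0.05% parasitemia, incubated with compounds 96 h at 37 C, 5% CO2. Growth inhibition read as loss of luminescence; two-generation exposure targets delayed-death apicoplast inhibitors.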
HCMV inh: inhibitors of human cytomegalovirus. hit rate 4.5% among 410,000. AID 1259415. activity change, negative = inhibition, % at 57.5 µM. HFF cells, HCMV-luciferase reporter, 72 h; hits give low values; in the data active means activity change below about -60%; inconclusive means no clear call, values can overlap the other calls; inactive means above about -39%
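Luciferase read-out from HCMV-luciferase-infected HFFs (MOI 1 PFU/cell) 72 h post infection at 37C; compounds added after 16 h cell attachment; activity normalized between buffer-only basal and Salinomycin (10uM) inhibitor controls.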
Sm TGR inh: inhibitors of Schistosoma mansoni thioredoxin glutathione reductase. Q962Y6. purified TGR, DTNB reduction, TNB absorbance 405 nm. Potency, µM (top dose mostly 114 µM), most hits filed as inhibitors. hit rate 3% among 360,000. AID 485364; further: nearly all actives have a fitted effect of over 60% in size
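TGR 20 nM + NADPH 100 uM (dispensed conc.), cpd preinc 15 min RT; start with NADPH (500 uM addition) then DTNB (15 mM addition). Kinetic TNB absorbance, 405 nm filter. Four-parameter Hill fit across titration.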
Of the large screens only hits and unclear results are named; the others gave an inactive call. Unless noted, the call rests on the fitted dose curve; in most records, active means well fitted curve in the direction sought with a large enough effect; inconclusive means small, poorly fitted or top-dose-only effect, or another doubt; inactive means no such curve, though single readings can be large; an effect the other way counts as inactive or inconclusive.

CCOC(=O)N1CCN(C(=O)c2cnn(-c3cccc(F)c3)c2-n2cccc2)CC1	HCMV inh inconclusive (no result: HCV inh, SARS PLP yeast, Pf growth 48h, Pf growth 96h)
COc1cc(NC(=S)N2CCC(C(O)(c3ccccc3)c3ccccc3)CC2)cc(OC)c1	HCV inh inconclusive, Pf growth 96h 2.1µM
COc1cccc(NC(=O)C2CCN(c3cnccn3)CC2)c1	none
CCCC(=O)NC(=S)Nc1ccc(N2CCOCC2)c(Cl)c1	Pf growth 48h inconclusive, Pf growth 96h 12µM
COc1cc(NCCC(=O)c2cccs2)c(OC)cc1Cl	Sm TGR inh 1.26µM
COc1ccc(CCNCc2ccc(OCC(=O)N3CCCCC3)c(OC)c2)cc1OC	HCMV inh inconclusive
CC(C)(C)OC(=O)N1CCC[C@@H]1CO	none (no result: SARS PLP yeast, HCMV inh)
CC(=O)N[C@H]1[C@H](OC2CCCCC2)O[C@H](COC(C)=O)[C@@H](OC(C)=O)[C@@H]1OC(C)=O	none
CC(O)CNCCNCc1c(OCc2ccccc2)ccc2ccccc12 (stereo not given)	HCV inh inconclusive, Pf growth 48h 1.9µM, Pf growth 96h 2.3µM
CCOc1ccccc1NC(=O)CSc1nc2c(oc3ccccc32)c(=O)n1-c1ccc(F)cc1	none (no result: HCV inh, SARS PLP yeast, Pf growth 48h, Pf growth 96h)
COc1ccc(C2C(C(=O)Nc3ccccc3)=C(C)Nc3nc(CCCO)nn32)cc1 (stereo not given)	Pf growth 96h 13µM
O=C(COC(=O)CN1C(=O)C2CCCCC2C1=O)Nc1cc(F)ccc1F (stereo not given)	none
COc1ccc(Cn2nnnc2C(c2cccs2)N2CCN(c3ccc([N+](=O)[O-])cc3)CC2)cc1 (stereo not given)	Pf growth 48h 10.4µM, Pf growth 96h inconclusive
Cc1cc(N2CCC(C(=O)N3CCN(c4cccc(C)c4C)CC3)CC2)n2ncnc2n1	HCV inh inconclusive, Pf growth 48h 2.33µM, HCMV inh -88.6 (no result: Pf growth 96h)
O=c1[nH]c(=S)[nH]cc1Oc1ccc(Cl)cc1Cl	HCMV inh -97
CC(C)(C)CC(=O)NC(=S)Nc1ccccc1[N+](=O)[O-]	none
CC(C)(C)c1ccccc1NC(=O)CN1C(=O)NC(Cc2ccccc2)C1=O (stereo not given)	Pf growth 96h inconclusive, Sm TGR inh 50µM
Cc1ccc(CSc2ccc(-c3ccco3)nn2)cc1	Sm TGR inh inconclusive
O=C(N/N=C/c1sc(N2CCCCC2)nc1-c1cccs1)C1CC1	HCV inh inconclusive, Pf growth 48h 10µM, Pf growth 96h 5.2µM, HCMV inh inconclusive
C=C1C=C(C(F)F)n2ncc(C(=O)Nc3ccc(C(C)CC)cc3)c2N1 (stereo not given)	Pf growth 48h inconclusive (no result: HCV inh, SARS PLP yeast, HCMV inh, Sm TGR inh)
O=C(Cn1ncc2c([nH]c3ccccc32)c1=O)NCc1cccc(Cl)c1	none (no result: HCV inh, SARS PLP yeast, Pf growth 48h, Pf growth 96h)
CC(C)OC(=O)Nc1ccc2nc(-c3cscn3)[nH]c2c1	none (no result: HCV inh, SARS PLP yeast, Sm TGR inh)
O=C1CCCc2cc(S(=O)(=O)N3CCCC(C(=O)NCc4ccc(Cl)cc4)C3)ccc2N1 (stereo not given)	none (no result: HCV inh, SARS PLP yeast, Pf growth 48h, Pf growth 96h)
COc1ccc(N(CC(=O)N2CCN(c3ccc(F)cc3)CC2)S(=O)(=O)c2c(C)n[nH]c2C)cc1	HCMV inh inconclusive
O=C(CCNC(=O)c1ccc(Br)cc1)NC1CCCCCC1	Pf growth 96h inconclusive
OCCNCc1c(OCc2ccc(Cl)cc2)ccc2ccccc12	HCV inh 11µM, HCMV inh -79
CCc1nnc(NC(=O)CSc2sc3c(O)cc(=O)[nH]c3c2C#N)s1	Pf growth 96h inconclusive, Sm TGR inh 35.5µM
O=C(NCc1cccnc1)c1ccc(-c2ccc(F)c(F)c2)c2ccoc12	HCMV inh -85 (no result: HCV inh, SARS PLP yeast, Pf growth 48h, Pf growth 96h, Sm TGR inh)
CCN(CC)CCNC(=O)c1ccc(NC(=O)C2CCN(c3ncnc4sc(C)c(C)c34)CC2)cc1	HCV inh 13µM, Pf growth 48h inconclusive, Pf growth 96h inconclusive, HCMV inh -71
O=C1c2ccsc2SCCN1Cc1c(Cl)cccc1Cl	Pf growth 96h 6.6µM (no result: Pf growth 48h)
Cc1ccc(S(=O)(=O)Nc2cc(C(=O)NCCN3CCCC3)ccc2N2CCCCC2)cc1	Pf growth 48h 11.7µM (no result: Pf growth 96h)
Cc1ccc(OCC(=O)Nc2cccc(C(=O)OCc3cc(=O)n4c(C)csc4n3)c2)cc1	none (no result: HCV inh, SARS PLP yeast, Pf growth 48h, Pf growth 96h)
COc1ccc(Cc2nc3ccc(C(=O)NCc4cc(Br)ccc4OC)cc3o2)cc1	none (no result: HCV inh, SARS PLP yeast, Pf growth 48h, Pf growth 96h)
COC(=O)c1cc(NC(=O)C(C)c2ccc(CC(C)C)cc2)ccc1O (stereo not given)	HCV inh 11µM, Pf growth 48h inconclusive, Pf growth 96h inconclusive, HCMV inh -79
Cc1cc(C(=O)Nc2c(F)cc(F)cc2Br)cs1	Pf growth 96h 15µM, HCMV inh inconclusive
Cc1nc2ccccc2c(=O)[nH]1	none (no result: Pf growth 48h, Pf growth 96h)
O=c1[nH]cnc2c1C(c1ccccc1)c1c(nc[nH]c1=O)O2	none
O=C1CC(N2CCN(c3ccccc3Cl)CC2)C(=O)N1c1cccc(F)c1 (stereo not given)	Pf growth 96h inconclusive, Sm TGR inh 40µM
CSCc1c(C(=O)Nc2ccc(N3CCOCC3)cc2)oc2ccccc12	none (no result: Pf growth 48h)
CC(=O)Nc1ccc(S(=O)(=O)N(C)CC(=O)N2CCN(C(=O)c3ccco3)CC2)cc1	none (no result: Pf growth 48h, Pf growth 96h, Sm TGR inh)
O=C(C[n+]1cccc(C(=O)Nc2ccccc2)c1)c1ccc(Cl)cc1	none (no result: HCV inh, SARS PLP yeast, Pf growth 48h, Pf growth 96h, Sm TGR inh)
Cc1ccc(/C=N/NC(=O)c2nnn(-c3nonc3N)c2-c2ccc3c(c2)OCO3)s1	Pf growth 48h 0.26µM, Pf growth 96h inconclusive
CCC1(c2ccc(F)cc2)NC(=O)N(CC(=O)Nc2ccc(C)c(S(=O)(=O)N3CCOCC3)c2)C1=O (stereo not given)	Sm TGR inh inconclusive
